Records with an inconclusive call do not appear. A call without a number means that no potency is given here. Calls of active or inactive are those of the source. Calls come from the whole dose curve; as a rule, active = well fitted cell-killing curve with a large enough effect; inconclusive = small, poorly fitted or top-dose-only effect, or effect the other way; inactive = no such curve, though single readings can be large or run the other way.
System: SKOV3
Test: Confirmatory qHTS for gynecologic anti-cancer compounds from libraries of approved drugs and bioactive compounds; note: nearly all actives have a fitted effect of over 55% in size
Conditions: gynecologic cancer cell panel viability, ATPlite luminescence, 48 h; series mostly up to 57.6 µM
How it was run: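 IC50 values derive from an ATPlite ATP-content luminescence assay following 48 h treatment at 37 C. Each compound ran as an 11-concentration, threefold series (57.5 uM to 0.977 nM); HEK 293T served as control line for selectivity index.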
Potency is the fitted concentration of half-maximal effect.

Row | SMILES | Potency
1 | COc1cc2c(Nc3ccc(NC(=O)c4ccccc4)cc3)ncnc2cc1OCCCN1CCOCC1 | inactive
2 | CN(C)C/C=C/C(=O)Nc1cc2c(Nc3ccc(F)c(Cl)c3)ncnc2cc1OC1CCOC1 (stereo not given) | inactive
3 | O=c1[nH]c(=O)n([C@H]2C[C@H](O)[C@@H](CO)O2)cc1Br | inactive
4 | CCN[C@H]1C[C@H](C)S(=O)(=O)c2sc(S(N)(=O)=O)cc21 | inactive
5 | Cc1cnc(Nc2cccc(CN3CCOCC3)c2)nc1Nc1cccc(S(=O)(=O)NC(C)(C)C)c1 | 10.9 µM (active)
6 | Cc1c(C)n(Cc2ccc(-c3ccccc3C(=O)O)cc2)c2ccc(C(=O)N[C@@H](C)c3ccc([N+](=O)[O-])cc3)cc12 | inactive
7 | CC[C@@]1(O)C(=O)OCc2c1cc1n(c2=O)Cc2c-1nc1ccccc1c2/C=N/OC(C)(C)C | 0.0432 µM (active)
8 | COc1cc2c(cc1-c1c(C)noc1C)ncc1[nH]c(=O)n(C(C)c3ccccn3)c12 (stereo not given) | inactive
9 | COc1cc2c(c(OC)c1OC)-c1ccc(OC)c(=O)cc1[C@@H](NC(C)=O)CC2 | inactive
10 | Cc1nc(Nc2ncc(C(=O)Nc3c(C)cccc3Cl)s2)cc(N2CCN(CCO)CC2)n1 | 21.7 µM (active)
11 | CCN1CCN(Cc2ccc(Nc3ncc(F)c(-c4cc(F)c5nc(C)n(C(C)C)c5c4)n3)nc2)CC1 | inactive
12 | CCc1cccc(CC)c1NC(=O)N1Cc2[nH]nc(NC(=O)c3ccc(N4CCN(C)CC4)cc3)c2C1 | inactive
13 | CNC(=O)c1ccccc1Sc1ccc2c(/C=C/c3ccccn3)n[nH]c2c1 | 19.3 µM (active)
14 | COc1cc(Nc2c(C#N)cnc3cc(OCCCN4CCN(C)CC4)c(OC)cc23)c(Cl)cc1Cl | 19.3 µM (active)
15 | COc1ccc2cc3[n+](cc2c1OC)CCc1cc2c(cc1-3)OCO2 | inactive
16 | NC(=O)Nc1cc(-c2cccc(F)c2)sc1C(=O)NC1CCCNC1 (stereo not given) | 5.44 µM (active)
17 | c1cc(N[C@@H]2CCNC2)nc(-c2cnc3ccc(-c4cn[nH]c4)cn23)c1 | inactive
18 | Cc1cc(CN2CCN(c3c(Br)cnc4nc(-c5ccc(N6CCN(C)CC6)cc5)[nH]c34)CC2)no1 | 34.3 µM (active)
19 | Cc1cc(C(=O)N2CCN(c3cccc(Cl)c3)CC2)n(-c2ccccc2)n1 | 0.544 µM (active)
20 | COc1cc(N2CCC(N)CC2)ccc1Nc1ncc(Cl)c(-c2c[nH]c3ccccc23)n1 | 21.7 µM (active)

Reference: PubChem BioAssay AID1345085 (National Center for Advancing Translational Sciences (NCATS), 2018)
